Data on twelve compounds can be found in PubChem BioAssay.

Values joined by “and” are separate entries in the source; they are usually repeats but may differ in a detail not shown here. Equal values may be shown once. Active and inactive are the calls of the source.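 The calls were made as follows, unless noted: active = compounds whose cell count with miR-34 switched on is under 0.7 times the count with it off; inactive = the rest.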

A short description of experiment [1]: sensitizers of A549 cells to miR-34 induction, primary screen, imaging, A549 dox-inducible miR-34, nuclei and caspase counts (AID 1347080). The settings on record: A549 miR-34 inducible, Hoechst nuclei count, 48 h.
Experiment [2] in a line: survival rescue of mitochondrial mutant cells in low glucose, primary screen, MELAS cybrids, Rieske KO mouse fibroblasts, CellTiter-Glo (AID 1508586;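 active = mean z-score across replicates of 1.96 or higher in either the MELAS or the Rieske mutant cell line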;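 also: z relative to plate mean and SD of compound and empty wells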). (In ATP-based viability assays light output follows the ATP content of the culture.)
[3] abbreviates: stronger effect = lower value, cell number ratio, induced over uninduced.
The mark [4] stands for this setting: measured here: relative caspase fold change +Dox/-Dox.
Where [5] appears, read: measured here: total cells with miR-34 induction, stronger effect = lower value.
Where [6] appears, read: measured here: total cells without miR-34 induction.
The mark [7] stands for this setting: MELAS cybrid survival, CellTiter-Glo 48 h, stronger effect = higher value.
Setting [8] is: Rieske KO mouse fibroblast survival, CellTiter-Glo 72 h.
Also: test concentration not given here.

Regarding `CN(C)CCCCC(=O)Nc1ccc(NC(=S)NC(=O)c2ccc(C(C)(C)C)cc2)cc1`, the fold change was 1.13 (inactive) and 1.1 (inactive) in experiment [1] (setting [3]); 0.871 and 0.667 in experiment [1] (setting [4]). Further, the cell count in experiment [1] (setting [5]) was 4160 and 3360; in experiment [1] (setting [6]), 3670 and 3070. Further, the results for the z-score in experiment [2] (setting [7]) and in experiment [2] (setting [8]) were 0.0334 (inactive) and -0.0265, respectively.

With `COC(=O)NC(C(=O)NC(Cc1ccccc1)C(O)CN(Cc1ccc(-c2ccccn2)cc1)NC(=O)C(NC(=O)OC)C(C)(C)C)C(C)(C)C` (configuration not stated), the fold change is 0.891 (inactive) in experiment [1] (setting [3]) and 0.981 in experiment [1] (setting [4]). Also, the cell count in experiment [1] (setting [5]) was determined as 6490; in experiment [1] (setting [6]), 7280. In addition, the z-score was -0.349 (inactive) in experiment [2] (setting [7]) and 0.446 in experiment [2] (setting [8]).

With `COc1cc(F)c(C(C)C)cc1-c1ccc(C(F)(F)F)cc1CN1C(=O)OC(c2cc(C(F)(F)F)cc(C(F)(F)F)c2)C1C` (configuration not stated), the fold change in experiment [1] (setting [3]) is 0.899 (inactive); in experiment [1] (setting [4]), 0.917. Besides, the figures for the cell count in experiment [1] (setting [5]) and in experiment [1] (setting [6]) were 8290 and 9220, respectively. In addition, the z-score in experiment [2] (setting [7]) was -0.143 (inactive); in experiment [2] (setting [8]), 0.372.

As to `O=C(O)CCCN1CCC(OC(c2ccc(Cl)cc2)c2ccccn2)CC1` (configuration not stated), the fold change in experiment [1] (setting [3]) is 0.967 (inactive); in experiment [1] (setting [4]), 1.77. Also, the cell count in experiment [1] (setting [5]) is 8100; in experiment [1] (setting [6]), 8370. For the same compound, the results for the z-score in experiment [2] (setting [7]) and in experiment [2] (setting [8]) were 0.387 (inactive) and -0.496, respectively.

With `O=C1CCC[C@@H]2[C@@H]3CCC[N+]4([O-])CCC[C@H](CN12)[C@@H]34` (some centres not stated), the fold change was 0.977 (inactive) in experiment [1] (setting [3]) and 0.789 in experiment [1] (setting [4]). Also, the cell count in experiment [1] (setting [5]) turned out to be 9620; in experiment [1] (setting [6]), 9840. The z-score in experiment [2] (setting [7]) is -0.359 (inactive); in experiment [2] (setting [8]) it was 0.579.

In the case of `COC(=O)C1=COC(O)[C@@H]2C(CO)=CC[C@H]12` (some centres not stated), the figures for the fold change in experiment [1] (setting [3]) and in experiment [1] (setting [4]) were 0.899 (inactive) and 1, respectively. The cell count came to 8660 in experiment [1] (setting [5]) and 9630 in experiment [1] (setting [6]). Moreover, the z-score in experiment [2] (setting [7]) is -0.314 (inactive); in experiment [2] (setting [8]), -0.656.

For the compound `CCCSc1nc(NC2CC2c2ccc(F)c(F)c2)c2nnn(C3CC(OCCO)C(O)C3O)c2n1` (configuration not stated), the fold change in experiment [1] (setting [3]) is 0.894 (inactive); in experiment [1] (setting [4]), 0.998. Further, the cell count is 6430 in experiment [1] (setting [5]) and 7190 in experiment [1] (setting [6]). Also, the values for the z-score in experiment [2] (setting [7]) and in experiment [2] (setting [8]) were -0.266 (inactive) and -0.123, respectively.

Consider `C[C@@]12CC[C@H]3c4ccc(O)cc4CC(CCCCCCCCCS(=O)CCCC(F)(F)C(F)(F)F)[C@H]3[C@@H]1CCC2O` (some centres not stated), for which the results for the fold change in experiment [1] (setting [3]) and in experiment [1] (setting [4]) were 0.975 (inactive) and 0.957, respectively. The figures for the cell count in experiment [1] (setting [5]) and in experiment [1] (setting [6]) were 4560 and 4680, respectively. Further, the z-score in experiment [2] (setting [7]) is -0.569 (inactive); in experiment [2] (setting [8]), 0.522.

Consider `CC(C)CCNC(=O)C(CC(C)C)NC(=O)C1OC1C(=O)O` (configuration not stated), for which the fold change in experiment [1] (setting [3]) is 0.919 (inactive); in experiment [1] (setting [4]), 0.36. The values for the cell count in experiment [1] (setting [5]) and in experiment [1] (setting [6]) were 8670 and 9430, respectively. The z-score in experiment [2] (setting [7]) was -0.356 (inactive); in experiment [2] (setting [8]), 0.0853.

Turning to `CCC(C)Nc1cc(C(=O)NC2CC3CCC(C2)N3c2ccc(C(=O)C3CC3)cn2)c(C)cc1C(N)=O` (configuration not stated), the fold change was 0.94 (inactive) in experiment [1] (setting [3]) and 0.437 in experiment [1] (setting [4]). Besides, the cell count in experiment [1] (setting [5]) came out at 2340; in experiment [1] (setting [6]) it was 2490. Also, the results for the z-score in experiment [2] (setting [7]) and in experiment [2] (setting [8]) were 2.2 (active) and -1.06, respectively.

In the case of `CCOC(=O)C(CCc1ccccc1)NC(C)C(=O)N1C(=O)N(C)CC1C(=O)O` (configuration not stated), the results for the fold change in experiment [1] (setting [3]) and in experiment [1] (setting [4]) were 0.891 (inactive) and 1.39, respectively. Moreover, the results for the cell count in experiment [1] (setting [5]) and in experiment [1] (setting [6]) were 7920 and 8880, respectively. In addition, the z-score is 0.163 (inactive) in experiment [2] (setting [7]) and -0.0366 in experiment [2] (setting [8]).

Turning to `C[C@]12CCC(O)CC1=CCC1C2CC[C@]2(C)C(n3cnc4ccccc43)=CCC12` (some centres not stated), the fold change in experiment [1] (setting [3]) was 0.927 (inactive); in experiment [1] (setting [4]), 0.715. Moreover, the cell count in experiment [1] (setting [5]) amounted to 7740; in experiment [1] (setting [6]), 8340. The results for the z-score in experiment [2] (setting [7]) and in experiment [2] (setting [8]) were -0.32 (inactive) and -0.165, respectively.
